This note sets out measurements from PubChem BioAssay (NCATS).

A number with no mark means an inactive call. Results filed as inconclusive are left out. The source made the active and inactive calls. Unless noted, calls come from the whole dose curve; as a rule, active = well fitted curve in either direction with a large enough effect (not every such curve was filed as active); inconclusive = small, poorly fitted or top-dose-only effect, or another doubt; inactive = flat fitted curve, though single readings scatter. A value given as a limit tells only on which side of the number the result lay.

Assay [1] addresses Lysosomal acid glucosylceramidase (Homo sapiens) (UniProt P04062). Briefly: Glucocerebrosidase-p2 (AID 348; in the data active = potency below about 10 µM; note: potency is the fitted concentration of half-maximal effect). The settings on record: purified GBA, blue fluorogenic substrate, 40 min. Summed up:
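Compounds titrated from 0.6 nM upwards against 0.2 nM enzyme in pH 5.9 citric acid/KH2PO4, taurocholate, tween-20; blue fluorogenic substrate 80 uM, 40 min room temperature, stopped and read Ex 365/Em 440 for AC50.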

A short description of assay [2]: AP1 Signaling Pathway (AID 357). Note: % is set by controls: 0 for no effect and ±100 for the full control effect. The settings on record: ME-180 AP-1-bla reporter, EGF-induced, beta-lactamase ratio, 5 h; at 7.69 µM (top of the series) unless noted. The procedure, abridged: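 ME-180 cells with beta-lactamase reporter under AP-1 response element, stimulated with EC50 EGF; compounds tested in titration series, 5 h at 37 °C. CCF4 substrate added 2.5 h at room temperature; 460/530 nm emission ratio gave %activity and AC50.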

Assay [3] addresses Cytochrome P450 1A2 (Homo sapiens) (UniProt P05177). Briefly: p450-cyp1a2 (AID 410; calls by dose curve; note: potency is the fitted concentration of half-maximal effect;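 for activity change, negative = inhibition: -100% = full effect of reference inhibitor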). The settings on record: recombinant CYP1A2, luciferin-ME demethylation, luminescence; series mostly up to 11.4 µM. The procedure, abridged:
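Luminescent readout of luciferin formed from Luciferin-ME by human CYP1A2; data normalized against complete inhibition by 57 uM furafylline. Enzyme 20nM, substrate 100uM at Km, 100mM KPO4 buffer, 60 min reaction at room temperature.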

The nature of assay [4]: NFAT Signaling Pathway (AID 444).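 Note: carbachol stimulus at about its EC50 of 1 µM final; % is set by controls: 0 for no effect and ±100 for the full control effect.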 To be noted: Jurkat NFAT-bla M1, carbachol, beta-lactamase ratio, 5 h; at 7.69 µM (top of the series) unless noted. Summed up: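 Jurkat cells with NFAT-driven β-lactamase reporter and co-expressed M1 receptor, stimulated with carbachol (final 1 uM, ~EC50), compound titration, 5 h at 37 °C. CCF4 loaded 1 h at RT; 460/530 nm ratio gave %activity and AC50.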

The nature of assay [5]: Stat Signaling Pathway (AID 446).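 Note: ME-180 cervical cancer cells given 40 pM IL-6 alongside compound; SIE-controlled beta-lactamase reporter measured as 460/530 nm FRET emission ratio; % is set by controls: 0 for no effect and ±100 for the full control effect.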 The settings on record: ME-180 SIE beta-lactamase reporter, IL-6 stimulated, 5 h; at 7.69 µM (top of the series) unless noted. The procedure, abridged:
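IL-6/STAT signaling read in ME-180 cells via an SIE beta-lactamase reporter. Stimulus was 40 pM IL-6 (its AC50) for 5 hrs, so both activation and inhibition register.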

For assay [6], the target named is Glucocorticoid receptor (Homo sapiens) (UniProt P04150). Briefly: GR-GFP Redistribution (AID 450;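 active = compounds whose dose series gives a full or clear partial fitted curve of increased nuclear translocation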; note: potency is the fitted concentration of half-maximal effect). The settings on record: U2OS GR-GFP nuclear translocation, laser cytometry, 2 h.
Assay [7] has the same target. Briefly: GR-EFC Redistribution (AID 451; calls by dose curve; note: potency is the fitted concentration of half-maximal effect). The settings on record: CHO-K1 GR-EFC translocation, beta-gal luminescence, 2 h. The procedure, abridged: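 CHO-K1 cells expressing nuclear EA and GR-ED fragments of b-gal; compounds titrated up to 46 uM final, 2 h at 37 C. GR nuclear translocation read as complemented b-gal luminescence after 1 h RT detection.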
In assay [8] the target is Mitogen-activated protein kinase 10 (Mus musculus) (UniProt Q61831). Briefly: JNK3 AlphaScreen Assay (AID 530).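 Note: kinase came from lysate of stimulated human HepG2 cells; signal reports phosphorylation of biotinylated GST-cJun 1-79 at Ser73 with 10 µM ATP; % is set by controls: 0 for no effect and ±100 for the full control effect.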 To be noted: JNK3 lysate, c-Jun phosphorylation; series mostly up to 57.1 µM. Summed up: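 Pre-activated (IL-1β/TNFα) JNK3 in HepG2 lysates phosphorylates biotin-GST-cJun(1-79), 10 uM ATP; anti-phospho-cJun(Ser73) AlphaScreen read at room temperature, pH 7.6 Tris buffer. Compounds pre-incubated 15 min as titrations.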

The target of assay [9] is 3',5'-cyclic-AMP phosphodiesterase 4B (Homo sapiens) (UniProt Q07343). Nature of the assay: qHTS Assay for Inhibitors of PDE-IV (AID 607; active = well fitted activation curve with a large enough effect in the main read-out, with a control signal flat, not every such curve was filed as active; note: % of control where 0% means no effect). To be noted: HEK293 ACTOne CNG channel cells, membrane potential fluorescence; series mostly up to 22.9 µM. Summed up:
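Live HEK293 cells with a modified cyclic nucleotide-gated (CNG) channel report intracellular cAMP via membrane-potential dye fluorescence (ex 535/em 590 nm). Endogenous PDE-IV was targeted. Compounds were tested at up to 22.9 uM final; RO 20-1724 100 uM served as control.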
(Quantitative high-throughput screening tests each substance at several concentrations.)

In assay [10] the target is Cytochrome P450 2C19 (Homo sapiens) (UniProt P33261). Briefly: qHTS Assay for Inhibitors and Substrates of Cytochrome P450 2C19 (AID 899; active = well fitted curve in the direction sought with a large enough effect; an effect the other way counts as inactive or inconclusive; note: nearly all actives have a fitted effect of over 60% in size; note: potency is the fitted concentration of half-maximal effect). The settings on record: recombinant CYP2C19, luciferin-H EGE luminescence; series mostly up to 11.4 µM. Summed up: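 5 nM human CYP2C19 with 10uM Luciferin-H EGE (at KM) in 50mM KPO4, compound preincubated 10 min at 37C, then NADPH regeneration for 60 min at 37C. Luciferin read by luminescence after detection reagent; normalized to 57uM ketoconazole as full inhibition.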

Assay [11] is described as follows: qHTS Assay for Identification of Small Molecule Agonists for Hypoxia Response Element Signaling Pathway (AID 914; active = well fitted activation curve with a large enough effect in the signal ratio, with a control signal flat, not every such curve was filed as active; the % refers to the signal ratio; note: % of control where 0% means no effect). To be noted: ME-180 (cervical carcinoma) HRE-bla reporter, beta-lactamase ratio, CoCl2, 17 h; active compounds read high. The procedure, abridged:
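Compounds in a titration series were added to ME-180 reporter cells alongside an EC50 level of CoCl2. After 17 hours, beta-lactamase activity was read as the 460nm/530nm emission ratio of CCF4, giving AC50 values.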

Assay [12] concerns the target Cytochrome P450 2C9 (Homo sapiens) (UniProt P11712). Briefly: qHTS Assay for Inhibitors and Substrates of Cytochrome P450 2C9 (AID 883; active = well fitted curve in the direction sought with a large enough effect; an effect the other way counts as inactive or inconclusive; note: potency is the fitted concentration of half-maximal effect; nearly all actives have a fitted effect of over 60% in size). The settings on record: recombinant CYP2C9, luciferin-H luminescence, 60 min; series mostly up to 57.1 µM. The procedure, abridged:
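Human CYP2C9 (10nM) with Luciferin-H at 100uM (its KM) in 25mM KPO4; compound preincubated 10 min at 37C, then NADPH regeneration for 60 min at 37C. Luciferin read by luminescence after detection reagent; normalized to 57uM sulphaphenazole as full inhibition.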

In assay [13] the target is Cytochrome P450 3A4 (Homo sapiens) (UniProt P08684). Briefly: qHTS Assay for Activators of Cytochrome P450 3A4 (AID 885; active = well fitted curve in the direction sought with a large enough effect; an effect the other way counts as inactive or inconclusive; note: nearly all actives have a fitted effect of over 65% in size). To be noted: recombinant CYP3A4, Luciferin-PPXE luminescence, 60 min; series mostly up to 57.1 µM. Summed up: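 Quantitative HTS format: compounds preincubated with 20nM human CYP3A4 and Luciferin-PPXE substrate at KM, reaction started by NADPH regeneration, stopped after 60 min, luciferase luminescence read 20 min later.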

Assay [14] deals with Cytochrome P450 2D6 (Homo sapiens) (UniProt P10635). Nature of the assay: qHTS Assay for Inhibitors and Substrates of Cytochrome P450 2D6 (AID 891; active = well fitted curve in the direction sought with a large enough effect; an effect the other way counts as inactive or inconclusive;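 note: luciferin methyl ether substrate demethylated by CYP2D6 with NADPH regeneration; % is set by controls: 0 for no effect and ±100 for the full control effect; nearly all actives have a fitted effect of over 60% in size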). The settings on record: recombinant CYP2D6, luciferin-ME EGE luminescence; series mostly up to 11.4 µM. The procedure, abridged:
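Human CYP2D6 (5 nM) with 30 uM Luciferin-ME EGE (at Km) in 100 mM KPO4, compound preincubated 10 min, then NADPH regeneration system for 60 min at room temperature. Luciferin read by luminescence; normalized to 1.43 uM quinidine.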

Lysosomal acid glucosylceramidase (Homo sapiens), sequence (P04062 whole entry, looked up): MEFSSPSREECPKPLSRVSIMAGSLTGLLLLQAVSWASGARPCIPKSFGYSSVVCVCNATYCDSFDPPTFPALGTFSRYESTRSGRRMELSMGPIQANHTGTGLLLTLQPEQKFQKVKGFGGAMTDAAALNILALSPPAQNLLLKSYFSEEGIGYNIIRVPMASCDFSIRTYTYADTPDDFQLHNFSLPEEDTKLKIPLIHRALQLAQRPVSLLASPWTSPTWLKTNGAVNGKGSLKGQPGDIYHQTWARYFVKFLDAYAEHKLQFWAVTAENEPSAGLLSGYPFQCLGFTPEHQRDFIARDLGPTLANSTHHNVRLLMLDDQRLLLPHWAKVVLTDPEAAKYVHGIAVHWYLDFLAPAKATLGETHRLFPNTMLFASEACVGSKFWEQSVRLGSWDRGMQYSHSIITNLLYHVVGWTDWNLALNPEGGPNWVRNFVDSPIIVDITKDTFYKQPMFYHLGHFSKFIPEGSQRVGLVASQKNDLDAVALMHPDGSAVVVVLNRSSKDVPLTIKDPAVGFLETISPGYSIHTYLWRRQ
Cytochrome P450 1A2 (Homo sapiens), sequence (P05177 whole entry, looked up): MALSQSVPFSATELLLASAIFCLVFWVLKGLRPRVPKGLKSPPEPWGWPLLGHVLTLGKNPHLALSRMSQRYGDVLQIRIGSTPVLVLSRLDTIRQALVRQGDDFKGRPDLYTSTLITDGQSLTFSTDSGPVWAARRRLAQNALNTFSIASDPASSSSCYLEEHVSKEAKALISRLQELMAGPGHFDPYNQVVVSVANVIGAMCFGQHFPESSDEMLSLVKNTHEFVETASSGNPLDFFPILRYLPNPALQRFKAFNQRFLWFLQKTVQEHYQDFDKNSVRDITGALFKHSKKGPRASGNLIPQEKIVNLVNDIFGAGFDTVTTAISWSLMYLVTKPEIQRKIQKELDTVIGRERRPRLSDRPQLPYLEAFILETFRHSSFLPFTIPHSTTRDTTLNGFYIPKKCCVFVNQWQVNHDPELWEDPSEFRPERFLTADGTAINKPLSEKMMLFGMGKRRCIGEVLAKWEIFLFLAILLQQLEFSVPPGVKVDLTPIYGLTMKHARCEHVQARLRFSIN
Glucocorticoid receptor (Homo sapiens), sequence (P04150 whole entry, looked up, the tested form may be a part): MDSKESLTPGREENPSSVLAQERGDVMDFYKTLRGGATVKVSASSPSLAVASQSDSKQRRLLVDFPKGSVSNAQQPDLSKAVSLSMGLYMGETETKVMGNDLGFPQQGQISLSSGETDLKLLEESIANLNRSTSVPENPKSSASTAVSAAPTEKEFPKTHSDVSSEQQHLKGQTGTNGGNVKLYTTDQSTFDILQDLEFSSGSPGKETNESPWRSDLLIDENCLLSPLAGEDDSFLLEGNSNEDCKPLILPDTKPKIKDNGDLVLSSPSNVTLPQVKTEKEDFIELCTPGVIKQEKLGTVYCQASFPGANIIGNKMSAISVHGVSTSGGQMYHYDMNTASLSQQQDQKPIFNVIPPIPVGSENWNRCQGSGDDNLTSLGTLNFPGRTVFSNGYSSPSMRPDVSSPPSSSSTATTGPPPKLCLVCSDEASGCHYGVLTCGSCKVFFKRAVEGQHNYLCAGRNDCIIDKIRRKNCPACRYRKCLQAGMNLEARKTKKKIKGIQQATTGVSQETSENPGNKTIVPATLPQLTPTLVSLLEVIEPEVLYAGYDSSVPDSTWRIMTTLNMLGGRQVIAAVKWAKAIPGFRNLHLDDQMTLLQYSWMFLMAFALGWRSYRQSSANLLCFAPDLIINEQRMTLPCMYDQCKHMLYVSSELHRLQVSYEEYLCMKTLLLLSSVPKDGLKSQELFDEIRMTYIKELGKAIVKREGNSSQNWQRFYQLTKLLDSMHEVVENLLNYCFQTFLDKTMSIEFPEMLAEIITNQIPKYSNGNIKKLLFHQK
3',5'-cyclic-AMP phosphodiesterase 4B (Homo sapiens), sequence (Q07343 whole entry, looked up): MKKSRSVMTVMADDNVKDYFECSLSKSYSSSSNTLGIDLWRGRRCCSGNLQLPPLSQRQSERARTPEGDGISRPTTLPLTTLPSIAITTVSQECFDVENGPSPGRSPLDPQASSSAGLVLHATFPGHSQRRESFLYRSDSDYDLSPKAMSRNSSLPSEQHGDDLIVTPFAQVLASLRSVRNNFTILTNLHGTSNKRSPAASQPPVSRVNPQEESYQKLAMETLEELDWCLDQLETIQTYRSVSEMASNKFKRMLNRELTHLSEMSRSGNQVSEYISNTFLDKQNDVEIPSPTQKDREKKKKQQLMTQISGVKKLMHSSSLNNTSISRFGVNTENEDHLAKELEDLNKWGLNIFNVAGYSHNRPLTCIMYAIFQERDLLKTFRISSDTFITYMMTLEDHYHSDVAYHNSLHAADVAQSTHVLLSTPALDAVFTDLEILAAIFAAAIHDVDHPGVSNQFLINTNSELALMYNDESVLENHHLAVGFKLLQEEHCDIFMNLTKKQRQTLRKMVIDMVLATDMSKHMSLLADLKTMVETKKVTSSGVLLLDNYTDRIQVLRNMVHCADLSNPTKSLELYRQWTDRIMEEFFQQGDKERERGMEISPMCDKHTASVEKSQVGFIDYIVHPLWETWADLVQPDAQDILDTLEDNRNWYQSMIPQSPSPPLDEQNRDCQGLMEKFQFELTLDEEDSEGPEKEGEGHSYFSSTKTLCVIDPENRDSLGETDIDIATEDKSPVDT
Cytochrome P450 2C19 (Homo sapiens), sequence (P33261 whole entry, looked up): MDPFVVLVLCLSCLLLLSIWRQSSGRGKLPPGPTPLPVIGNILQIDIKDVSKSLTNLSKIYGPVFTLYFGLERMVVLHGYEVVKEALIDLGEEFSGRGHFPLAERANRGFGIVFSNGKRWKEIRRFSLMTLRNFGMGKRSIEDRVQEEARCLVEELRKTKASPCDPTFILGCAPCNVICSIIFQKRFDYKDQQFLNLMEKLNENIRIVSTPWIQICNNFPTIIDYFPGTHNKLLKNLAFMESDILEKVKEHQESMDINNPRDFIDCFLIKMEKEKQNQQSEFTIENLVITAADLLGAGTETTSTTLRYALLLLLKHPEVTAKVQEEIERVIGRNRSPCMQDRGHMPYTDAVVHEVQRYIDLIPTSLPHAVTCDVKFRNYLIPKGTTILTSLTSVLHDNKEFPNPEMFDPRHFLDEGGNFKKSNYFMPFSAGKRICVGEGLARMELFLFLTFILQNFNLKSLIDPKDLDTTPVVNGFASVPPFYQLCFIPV
Cytochrome P450 2D6 (Homo sapiens), sequence (P10635 whole entry, looked up): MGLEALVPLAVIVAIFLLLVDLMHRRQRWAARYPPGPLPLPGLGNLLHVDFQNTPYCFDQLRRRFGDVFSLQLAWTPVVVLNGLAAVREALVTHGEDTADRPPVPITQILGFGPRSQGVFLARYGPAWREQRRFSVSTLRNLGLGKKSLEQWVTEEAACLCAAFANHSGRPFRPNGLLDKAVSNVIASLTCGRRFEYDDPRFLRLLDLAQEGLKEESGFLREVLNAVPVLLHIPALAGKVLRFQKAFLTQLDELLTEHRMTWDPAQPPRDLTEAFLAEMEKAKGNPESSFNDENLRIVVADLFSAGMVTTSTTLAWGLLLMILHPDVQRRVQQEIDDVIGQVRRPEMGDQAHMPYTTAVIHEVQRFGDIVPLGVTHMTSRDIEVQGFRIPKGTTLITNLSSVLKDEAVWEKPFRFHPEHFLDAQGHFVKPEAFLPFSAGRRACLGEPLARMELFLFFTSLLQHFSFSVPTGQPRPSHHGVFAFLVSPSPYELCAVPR
Cytochrome P450 3A4 (Homo sapiens), sequence (P08684 whole entry, looked up): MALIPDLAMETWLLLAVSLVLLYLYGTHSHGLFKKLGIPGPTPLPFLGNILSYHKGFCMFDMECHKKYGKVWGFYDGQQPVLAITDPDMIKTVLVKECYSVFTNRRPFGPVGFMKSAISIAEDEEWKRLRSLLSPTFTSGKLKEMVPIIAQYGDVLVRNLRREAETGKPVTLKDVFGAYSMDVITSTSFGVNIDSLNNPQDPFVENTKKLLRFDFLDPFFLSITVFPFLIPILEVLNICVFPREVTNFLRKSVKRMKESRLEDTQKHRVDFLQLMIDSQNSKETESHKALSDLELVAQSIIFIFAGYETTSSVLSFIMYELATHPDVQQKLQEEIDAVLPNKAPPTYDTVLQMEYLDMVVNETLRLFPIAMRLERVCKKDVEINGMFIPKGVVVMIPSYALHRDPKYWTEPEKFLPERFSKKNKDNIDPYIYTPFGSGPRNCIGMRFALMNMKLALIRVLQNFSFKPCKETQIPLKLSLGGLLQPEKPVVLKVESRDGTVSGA
Cytochrome P450 2C9 (Homo sapiens), sequence (P11712 whole entry, looked up): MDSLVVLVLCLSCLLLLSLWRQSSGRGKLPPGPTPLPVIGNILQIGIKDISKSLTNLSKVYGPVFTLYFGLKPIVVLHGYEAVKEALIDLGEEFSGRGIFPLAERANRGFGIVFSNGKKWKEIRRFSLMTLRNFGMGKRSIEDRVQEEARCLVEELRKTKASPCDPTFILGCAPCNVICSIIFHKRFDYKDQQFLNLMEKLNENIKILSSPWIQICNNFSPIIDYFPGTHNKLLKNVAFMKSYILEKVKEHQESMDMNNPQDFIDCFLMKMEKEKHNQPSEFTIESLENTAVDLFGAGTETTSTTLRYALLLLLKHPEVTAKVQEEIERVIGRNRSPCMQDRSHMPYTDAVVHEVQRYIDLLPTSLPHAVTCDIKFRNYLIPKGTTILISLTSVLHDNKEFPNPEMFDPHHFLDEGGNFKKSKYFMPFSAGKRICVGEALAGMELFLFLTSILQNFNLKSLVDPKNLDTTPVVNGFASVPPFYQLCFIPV

In the case of `CO[C@H]1[C@H](O)[C@H](O[C@@H]2[C@H](Oc3cccc4c(O)c5c(=O)oc6ccc(C)c7c(=O)oc(c34)c5c67)O[C@@H](C)[C@H](O)[C@H]2O)O[C@@H](C)[C@@H]1O`, the Potency in assay [1] is above 11.4 µM; in assay [6], above 46 µM; in assay [7], above 9.22 µM. Besides, the activity change, negative = inhibition was 1.4% in [2], 10.4% in assay [4] and 1.22% [at 11.4 µM] in assay [8]. Besides, the Potency result in assay [3] is “inactive”. Further, the activity, negative = inhibition in [5] is 7.37%. In addition, the compound was classed as inactive in assay [9].
For `Nc1nc(N)c(Cn2ccnc2)c(=O)[nH]1`, the values for the Potency in assay [1], in [6] and in [7] were above 11.4 µM, above 46 µM and above 9.22 µM, respectively. Moreover, the activity change, negative = inhibition is -1.23% in assay [2], 17.6% in assay [4] and 2.41% [at 11.4 µM] in assay [8]. Besides, the Potency result in assay [3] was “inactive”. Moreover, in assay [5], the activity, negative = inhibition is 7.55%. The outcome in assay [9] was inactive.
As to `O=C(O)C(=O)Cc1ccc2c(c1)OCO2`, the Potency is above 11.4 µM in assay [1], 3.98 µM (active) in assay [3], above 46 µM in assay [6] and above 9.22 µM in assay [7]. For the same compound, the activity change, negative = inhibition is 6.13% in [2], 16.4% in [4] and 4.31% [at 11.4 µM] in assay [8]. The activity, negative = inhibition in [5] was 3.17%. In assay [9], the result was inactive. In [10], the Potency result was “inactive”. The activation in assay [11] is -7.84%.
For `C[C@@H]1[C@@H](C)N1C[C@H](O)Cn1ccnc1[N+](=O)[O-]` (stereo partly drawn), the Potency was above 11.4 µM in [1], above 46 µM in assay [6] and above 9.22 µM in [7]. Moreover, the activity change, negative = inhibition is 1.57% in assay [2], 5.22% in assay [4] and -1.55% [at 11.4 µM] in assay [8]. Also, in assay [3], the Potency result was “inactive”. For the same compound, the activity, negative = inhibition in assay [5] was -1.27%. Also, in assay [9], the compound was classed as inactive.
As to `C[C@H](Br)CN(C[C@H](C)Br)c1ccc2c(c1)Cc1ccccc1-2`, the Potency in assay [1] was above 11.4 µM; in assay [3], 3.16 µM (active); in assay [6], above 46 µM; in [7] it was above 9.22 µM; in assay [12], 3.16 µM (active); in [10], 2.51 µM (active). Besides, the values for the activity change, negative = inhibition in [2], in [4] and in [8] were -9.29%, 8.25% and -8.45% [at 11.4 µM], respectively. Moreover, the activity, negative = inhibition in assay [5] was -7.03%. The result in assay [9] was inactive. The activity change, positive = activation in assay [13] is -34.7% [at 11.4 µM]. Besides, in [14], the Potency entry is “inactive”.
Consider `Nc1nnnn1CCO`, for which the Potency in assay [1] is above 11.4 µM; in assay [3] it was 6.31 µM (active); in [6] it was above 46 µM; in assay [7], above 9.22 µM. Further, the activity change, negative = inhibition in assay [2] is 7.2%; in [4], 8%; in assay [8], 3.27% [at 11.4 µM]. Further, in [5], the activity, negative = inhibition was 12%. Moreover, in [9], the compound was called inactive. Also, the activation in [11] was 12.2%.
As for `CC1=C2C(=O)[C@@H]3[C@@H](CC=C4C[C@@H](O)CC[C@@]43C)[C@H]2CC[C@@]12O[C@H]1C[C@H](C)CN[C@H]1[C@@H]2C`, the Potency was above 11.4 µM in assay [1], above 46 µM in assay [6] and above 9.22 µM in assay [7]. For the same compound, the activity change, negative = inhibition is 1.78% in assay [2], 3.5% in [4] and 0.541% [at 11.4 µM] in assay [8]. Further, the Potency result in [3] is “inactive”. In addition, the activity, negative = inhibition in [5] was 0.17%. Moreover, the result in [9] was inactive.
As to `N[C@H](Cc1ccccc1)c1nn[nH]n1`, the Potency was above 11.4 µM in [1], 10 µM (active) in assay [3], above 46 µM in assay [6] and above 9.22 µM in assay [7]. In addition, the activity change, negative = inhibition is 11.1% in [2], 1.74% in assay [4] and 5.89% [at 11.4 µM] in assay [8]. In addition, the activity, negative = inhibition in assay [5] is -5.07%. Moreover, in assay [9], the compound was called inactive.
Turning to `O=C(O)CN1C(=O)CN=C(c2ccccn2)c2cc(Cl)ccc21`, the Potency in assay [1] is above 11.4 µM; in assay [3], 1.26 µM (active); in [6], above 46 µM; in assay [7], above 9.22 µM. Moreover, the results for the activity change, negative = inhibition in assay [2], in assay [4] and in assay [8] were 0.0967%, -1.6% and 3.65% [at 11.4 µM], respectively. The activity, negative = inhibition in assay [5] is 6.14%. In assay [9], the result was inactive.
Regarding `Cc1ncc([N+](=O)[O-])n1CCN=[N+]=[N-]`, the figures for the Potency in assay [1], in assay [6] and in [7] were above 11.4 µM, above 46 µM and above 9.22 µM, respectively. Further, the results for the activity change, negative = inhibition in [2] and in assay [4] were 3.02% and 5.75%, respectively. For the same compound, the Potency result in assay [3] is “inactive”. Besides, the activity, negative = inhibition in assay [5] was -11.7%. In [9], the result was inactive.
On to `C1C[C@@H]2CN(CCCN3CCOCC3)[C@@H](C1)O2`, for which the Potency in [1] was above 11.4 µM; in [6], above 46 µM; in assay [7], above 9.22 µM. Also, the activity change, negative = inhibition in [2] was -6.14%; in assay [4] it was 9.72%; in assay [8], 4.78% [at 11.4 µM]. For the same compound, the Potency entry in assay [3] is “inactive”. The activity, negative = inhibition in [5] is 11.7%. Besides, in [9], the compound was classed as inactive.
Consider `C[C@]1(O)CC[C@H]2[C@@H]3[C@@H](O)CC4=CC(=O)CC[C@@]4(C)[C@H]3CC[C@]21C`, for which the Potency in assay [1] is above 11.4 µM; in [6], above 46 µM; in assay [7] it was above 9.22 µM. Also, the values for the activity change, negative = inhibition in assay [2], in assay [3] and in assay [4] were 1.55%, 1.4% [at 2.29 µM] and 6.38%, respectively. Moreover, the activity, negative = inhibition in assay [5] was -1.92%. Further, the outcome in assay [9] was inactive.
